Consider 7 compounds from PubChem BioAssay (Tox21).

Values joined by “and” are separate entries in the source; they are usually repeats but may differ in a detail not shown here. Identical values can stand only once. Records with an inconclusive call do not appear. Where a structure was tested more than once in an assay, its records may differ in their call. Active and inactive are the calls of the source. Unless noted, the call rests on the fitted dose curve; in most records, active means well fitted curve in the direction sought with a large enough effect in the repeat runs; inconclusive means weak or mixed curves; inactive means no such curve, though single readings can be large; an effect the other way counts as inactive or inconclusive.

For test [1], the target named is Luciferin 4-monooxygenase (Photinus pyralis) (UniProt P08659). As to the kind of experiment: qHTS assay to identify small molecule inhibitors of firefly luciferase (AID 1224835). Further: nearly all actives have a fitted effect of over 25% in size. Further: potency means the concentration at half of the fitted maximal effect. A digest of the protocol: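 Quantitative HTS format; KM concentrations of both substrates. Purified P. pyralis FLuc activity quantified from luminescence images.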
Luciferin 4-monooxygenase (Photinus pyralis), sequence (P08659 whole entry, looked up): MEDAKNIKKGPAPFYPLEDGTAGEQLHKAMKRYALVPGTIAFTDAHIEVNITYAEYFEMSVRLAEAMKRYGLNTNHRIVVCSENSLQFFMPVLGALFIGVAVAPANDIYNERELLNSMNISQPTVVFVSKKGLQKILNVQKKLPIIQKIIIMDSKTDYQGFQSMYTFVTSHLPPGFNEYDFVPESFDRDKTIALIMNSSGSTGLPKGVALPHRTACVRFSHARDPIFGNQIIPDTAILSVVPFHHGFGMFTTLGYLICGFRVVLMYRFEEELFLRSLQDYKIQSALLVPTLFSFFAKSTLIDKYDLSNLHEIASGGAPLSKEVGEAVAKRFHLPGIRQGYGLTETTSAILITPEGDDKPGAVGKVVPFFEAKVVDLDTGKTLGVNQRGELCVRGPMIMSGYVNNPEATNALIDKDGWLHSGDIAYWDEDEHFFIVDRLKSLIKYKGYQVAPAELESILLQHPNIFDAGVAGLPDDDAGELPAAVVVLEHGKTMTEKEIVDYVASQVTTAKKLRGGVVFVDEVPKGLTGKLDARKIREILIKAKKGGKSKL
(In general: In qHTS, concentration-response curves come from the screen itself.)

Test [2] can be described thus: qHTS assay to identify small molecule agonists of the constitutive androstane receptor (CAR) signaling pathway - cell viability counter screen (AID 1224836). Further: nearly all actives have a fitted effect of over 45% in size. Further: potency means the concentration at half of the fitted maximal effect. The procedure, abridged:
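HepG2-CYP2B6-hCAR, 2500 cells/well, 4 h pre-incubation; cpd 15 conc + PK11195 0.75 uM final; 23 h, 37 C/5% CO2; CellTiter-Fluor, fluorescence.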

Test [3] is described as follows: qHTS assay to identify small molecule antagonists of the constitutive androstane receptor (CAR) signaling pathway - cell viability counter screen (AID 1224837). Further: nearly all actives have a fitted effect of over 45% in size. Further: potency means the concentration at half of the fitted maximal effect. A digest of the protocol:
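HepG2 cells stably expressing hCAR and a CYP2B6-2.2kb reporter were plated and pre-incubated 4 hr at 37 C/5% CO2, then given compounds at 15 concentrations plus 50 nM CITCO (final). After 23 hr, viability was read by CellTiter-Fluor fluorescence.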

Test [4] has as its target Nuclear receptor subfamily 1 group I member 3 (Homo sapiens) (UniProt Q14994). The experiment in a line: qHTS assay to identify small molecule antagonists of the constitutive androstane receptor (CAR) signaling pathway (AID 1224838). Further: nearly all actives have a fitted effect of over 40% in size. Further: potency means the concentration at half of the fitted maximal effect. The procedure, abridged:
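HepG2 cells stably co-transfected with hCAR and a CYP2B6-2.2kb luciferase reporter were seeded 4 h before compound addition at 15 concentrations. Cells were stimulated with 50 nM CITCO (final) for 24 h at 37 C; luciferase luminescence was then read.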

For test [5] the target is unchanged. The experiment in a line: qHTS assay to identify small molecule agonists of the constitutive androstane receptor (CAR) signaling pathway (AID 1224839). Further: nearly all actives have a fitted effect of over 15% in size. Further: potency means the concentration at half of the fitted maximal effect.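 On activation: HepG2 cells stably carrying human CAR and a CYP2B6 luciferase reporter.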 The procedure, abridged: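 HepG2-CYP2B6-hCAR cells, 2500/well, 4 h pre-incubation; compounds 15 conc.; PK11195 0.75 uM final; 24 h, 37 C/5% CO2; ONE-Glo luciferase read.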
Test [6] can be described thus: qHTS assay to identify small molecule antagonists of the estrogen related receptor signaling pathway with the pleiotropic PPARgamma coactivator (PGC) from Tox21 10K library - cell viability counter screen (AID 1224840; active means well fitted cell-killing curve with a large enough effect in the repeat runs, not every such curve was filed as active; further: nearly all actives have a fitted effect of over 40% in size; further: potency means the concentration at half of the fitted maximal effect). The procedure, abridged: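 PGC/ERR cells were seeded at 2,000 cells/well and left 6 hours at 37 C/5% CO2 before pin-tool addition of compounds in DMSO. After 17.5 hours at 37 C, CellTiter-Fluor was added and fluorescence read 30 minutes later.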

Test [7] addresses Thyrotropin receptor (Homo sapiens) (UniProt P16473). As to the kind of experiment: qHTS assay to identify small molecule agonists of the thyroid stimulating hormone receptor (TSHR) signaling pathway (AID 1224843; calls by dose curve; further: nearly all actives have a fitted effect of over 45% in size). The procedure, abridged: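 Cell line HEK293 with TSHR; density 800/well. Exposure 30 min RT. Readout HTRF cAMP (cAMP-d2/anti-cAMP-cryptate), 1 h RT before reading.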

Test [8] is described as follows: qHTS assay to identify small molecule agonists of the hypoxia (HIF-1) signaling pathway - cell viability counter screen (AID 1224844; calls by dose curve; further: nearly all actives have a fitted effect of over 50% in size). A digest of the protocol: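 HRE-bla ME-180 cells in medium with 0.5% dialyzed FBS were preincubated 5 hrs at 37C, exposed to compounds for 17 hrs, then viability was read as CellTiter-Glo luminescence after 30 min at room temperature, in the reporter wells.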

Test [9] in a line: qHTS assay to identify small molecule agonists of H2AX (AID 1224845; active means well fitted activation curve with a large enough effect in the signal ratio in the repeat runs, not every such curve was filed as active; the % refers to the signal ratio). The procedure, abridged: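 Wild-type CHO-K1 cells plated overnight, then exposed 3 hr at 37C to compounds at 15 concentrations (0.76% DMSO). Lysed, then HTRF anti-pH2AX(S139)-cryptate/anti-H2AX-d2 detection after 24 hr at room temperature; emissions 665 and 620 nm.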
The nature of test [10]: qHTS assay to identify small molecule agonists of the hypoxia (HIF-1) signaling pathway (AID 1224846; active means well fitted activation curve with a large enough effect in the signal ratio in the repeat runs, not every such curve was filed as active; the % refers to the signal ratio). A digest of the protocol: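 HRE-bla ME-180 cells (beta-lactamase reporter under hypoxia response element) were plated at 2,000 cells/well in medium with 0.5% dialyzed FBS, rested 5 hrs, then given compounds in DMSO for 17 hrs at 37C, 5% CO2. Reporter induction was read with CCF4-AM FRET substrate.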

Test [11] in a line: qHTS RealTime-Glo MT Cell Viability Assay in HepG2 cells - 24 hour (AID 1224867). Further: nearly all actives have a fitted effect of over 50% in size. Further: potency means the concentration at half of the fitted maximal effect. A digest of the protocol:
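Tox21 10K library screened in qHTS format on HepG2 cells carrying RealTime-Glo reagents. Compounds were added after a 5 h preincubation, and the luminescent signal from continuous culture was measured repeatedly during 40 h treatment.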

Test [12] is described as follows: A CellTox Green Cytotoxicity Assay to monitor cytotoxicity in HEK293 cells - 0 hour (AID 1224869). Further: nearly all actives have a fitted effect of over 50% in size. Further: potency means the concentration at half of the fitted maximal effect. The procedure, abridged:
(§1)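 HEK293 cells premixed with CellTox Green dye were seeded at 600 cells/well and left 5 h at 37 C/5% CO2 before pin transfer of 23 nL compound in DMSO. Fluorescence from dye bound to dead-cell DNA was read during 40 h treatment.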

A short description of test [13]: qHTS RealTime-Glo MT Cell Viability Assay in HepG2 cells - 40 hour (AID 1224870). Further: nearly all actives have a fitted effect of over 50% in size. Further: potency means the concentration at half of the fitted maximal effect. A digest of the protocol:
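HepG2 cells mixed with RealTime-Glo MT reagents (NanoLuc plus cell-permeant prosubstrate) were seeded at 600 cells/well, incubated 5 h at 37 C/5% CO2, then pinned with compounds in DMSO; nonlytic luminescence tracked viability during 40 h treatment.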

Test [14] in a line: qHTS assay to identify small molecule agonists of H2AX - cell viability counter screen (AID 1224847; calls by dose curve; further: top concentration of the series differs between compounds; nearly all actives have a fitted effect of over 30% in size). The procedure, abridged:
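Cells plated first: CHO-K1, 1000 per well in 10% FBS medium, incubated overnight at 37C. Then 15-point compound titration added (final DMSO 0.76%) for 3 hr. Finally CellTiter-Glo added and luminescence read.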

The nature of test [15]: A CellTox Green Cytotoxicity Assay to monitor cytotoxicity in HEK293 cells - 40 hour (AID 1224871). Further: nearly all actives have a fitted effect of over 45% in size. Further: potency means the concentration at half of the fitted maximal effect. A digest of the protocol: as §1
Test [16] in a line: qHTS RealTime-Glo MT Cell Viability Assay in HEK293 cells - 32 hour (AID 1224868). Further: nearly all actives have a fitted effect of over 50% in size. Further: potency means the concentration at half of the fitted maximal effect. On activity change, negative = cytotoxic: top concentration of the series differs between compounds. The procedure, abridged:
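Luminescence generated by NanoLuc from substrate produced by living HEK293 cells served as the viability signal. Each value reflects the reading at its stated time point during continuous 40 h compound exposure at 37 C.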

The nature of test [17]: qHTS assay to identify small molecule antagonists of the estrogen related receptor signaling pathway with the pleiotropic PPARgamma coactivator (PGC) from Tox21 10K library (AID 1224841; call rule not given here; further: potency means the concentration at half of the fitted maximal effect). The procedure, abridged: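 PGC/ERR reporter cells were seeded at 2,000 cells/well and held 6 hours at 37 C/5% CO2 before pin-tool addition of compounds in DMSO. After 18 hours at 37 C, One-Glo was added and luminescence read after 30 minutes at room temperature.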

Test [18] can be described thus: qHTS assay to identify small molecule agonists of the estrogen related receptor signaling pathway with the pleiotropic PPARgamma coactivator (PGC) from Tox21 10K library (AID 1224842). Further: nearly all actives have a fitted effect of over 15% in size. A digest of the protocol: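 PGC/ERR reporter cells (NTP line) were seeded 2,000 per well, rested 6 h at 37 C/5% CO2, then pin-dosed with compounds in DMSO for 18 h at 37 C; luciferase read by One-Glo luminescence after 30 min at room temperature.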

Test [19] is described as follows: qHTS assay to identify small molecule antagonists of the estrogen related receptor (ERR) signaling pathway from Tox21 library (AID 1224848). Further: nearly all actives have a fitted effect of over 50% in size. Further: potency means the concentration at half of the fitted maximal effect. A digest of the protocol: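 Screening used an ERR reporter line supplied by NTP, exposed for 18 h at 37 C to library compounds delivered in DMSO. Signal was luciferase luminescence developed with ONE-Glo at room temperature for 30 min.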

The nature of test [20]: qHTS assay to identify small molecule agonists of the estrogen related receptor (ERR) signaling pathway from Tox21 library (AID 1224849; calls by dose curve; further: nearly all actives have a fitted effect of over 15% in size). Particulars: ERR reporter cell line, ONE-Glo luciferase, 18 h. The procedure, abridged:
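ERR reporter cell line (NTP) seeded, rested 6 h at 37 C/5% CO2, then pinned with Tox21 compounds in DMSO. After 18 h at 37 C, ONE-Glo luciferase luminescence was read following 30 min at room temperature.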
On the % scale 0 is the no-effect control and ±100 the full control effect.

Thyrotropin receptor (Homo sapiens), sequence (P16473 whole entry, looked up): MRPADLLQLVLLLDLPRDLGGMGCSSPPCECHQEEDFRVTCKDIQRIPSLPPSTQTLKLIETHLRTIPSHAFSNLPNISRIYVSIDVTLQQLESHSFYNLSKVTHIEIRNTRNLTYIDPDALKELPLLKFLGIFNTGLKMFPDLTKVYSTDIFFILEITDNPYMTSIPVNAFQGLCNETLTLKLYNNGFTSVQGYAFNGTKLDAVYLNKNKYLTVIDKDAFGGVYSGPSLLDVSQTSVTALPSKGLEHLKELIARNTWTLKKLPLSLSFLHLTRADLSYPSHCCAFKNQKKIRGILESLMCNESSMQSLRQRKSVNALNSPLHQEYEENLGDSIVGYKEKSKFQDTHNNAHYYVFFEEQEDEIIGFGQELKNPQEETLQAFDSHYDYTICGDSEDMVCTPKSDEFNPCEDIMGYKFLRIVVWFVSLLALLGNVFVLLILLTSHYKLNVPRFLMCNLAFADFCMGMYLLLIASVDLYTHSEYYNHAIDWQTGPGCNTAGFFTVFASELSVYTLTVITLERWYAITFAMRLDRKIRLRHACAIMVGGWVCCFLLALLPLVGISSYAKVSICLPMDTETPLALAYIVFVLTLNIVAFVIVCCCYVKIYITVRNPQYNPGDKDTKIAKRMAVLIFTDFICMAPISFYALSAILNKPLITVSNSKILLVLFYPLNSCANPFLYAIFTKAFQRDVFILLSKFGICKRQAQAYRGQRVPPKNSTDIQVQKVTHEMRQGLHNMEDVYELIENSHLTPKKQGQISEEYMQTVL
Nuclear receptor subfamily 1 group I member 3 (Homo sapiens), sequence (Q14994 whole entry, looked up): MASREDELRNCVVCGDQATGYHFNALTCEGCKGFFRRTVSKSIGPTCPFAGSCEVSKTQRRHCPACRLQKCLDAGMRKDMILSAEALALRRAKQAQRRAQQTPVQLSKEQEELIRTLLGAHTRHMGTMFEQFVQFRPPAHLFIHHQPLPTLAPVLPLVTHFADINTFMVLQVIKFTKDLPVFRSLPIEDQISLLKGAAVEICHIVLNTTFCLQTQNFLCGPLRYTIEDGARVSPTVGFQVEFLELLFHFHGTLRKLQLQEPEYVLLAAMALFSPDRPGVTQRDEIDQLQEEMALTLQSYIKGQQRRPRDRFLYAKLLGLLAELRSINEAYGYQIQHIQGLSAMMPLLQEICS

Regarding `CN(N=O)C(=O)N[C@@H]1[C@@H](O)[C@H](O)[C@@H](CO)O[C@@H]1O`, the Potency result in [1], in test [2], in [3], in [4], in test [5] and in [6] was “inactive” throughout. The Potency entry in test [7], in test [8], in [9], in test [11], in test [12] and in test [13] was “inactive” each time. Moreover, in test [10], the result was inactive.
With `Cc1cc(C)nc(NS(=O)(=O)c2ccc(N)cc2)n1`, the Potency entry in test [1], in test [2], in [3], in [4], in [5] and in [6] was “inactive” in each case. Moreover, the Potency result in test [7], in [9], in test [14], in test [11], in test [12] and in test [13] was “inactive” throughout. Further, in test [15], the Potency result is “inactive”. In addition, the compound was classed as inactive in [10].
For `O=C1NC(=O)C(c2ccccc2)(c2ccccc2)N1`, the Potency result in test [1], in test [2], in [3], in test [4], in test [5] and in [6] was “inactive” each time. Moreover, the Potency result in test [7], in test [9], in [14], in test [11], in [16] and in [12] was “inactive” each time. The Potency entry in [13] is “inactive”. Moreover, in [15], the Potency entry is “inactive and 16.9 µM (active)”.
As for `CCCCCCc1ccc(O)cc1O`, the Potency result in [1], in test [2], in [3], in test [4], in test [5] and in test [6] was “inactive” throughout. Further, the Potency result in test [17], in [18], in test [7], in [9], in [19] and in test [11] was “inactive” in each case. In addition, the Potency result in test [12] and in test [13] was “inactive” each time. The call in [10] was inactive. In addition, the activity change, positive = activation in [20] (at 42.5 µM (top of the series)) is 2.16% (inactive); in test [20] (at 92.4 µM (top of the series)), -16.7% (inactive) and -6.89% (inactive). Also, the Potency in [16] is 21.9 µM (active) and 9.77 µM (active); in test [15], 49.1 µM (active) and 49 µM (active) and inactive.
Regarding `CCCc1cc(=O)[nH]c(=S)[nH]1`, the Potency entry in test [1], in [2], in [3], in test [4], in test [5] and in test [6] was “inactive” in each case. Besides, the Potency entry in test [7], in test [8], in [9], in [14], in test [11] and in test [16] was “inactive” throughout. For the same compound, the Potency result in test [12], in test [13] and in test [15] was “inactive” each time.
In the case of `Nc1ccc2c(c1)CN1C(=O)c3ccccc3C1=N2`, the Potency was 0.213 µM (active) in test [1]; 0.184 µM (active) in test [5]; 4.65 µM (active) in [16]; 11.7 µM (active) in test [12]; 10.4 µM (active) in test [15]. The activity, negative = inhibition in test [4] was -44.6% [at 19 µM] (inactive). The activation is -0.704% [at 19 µM] (inactive) in test [7] and 0.64% [at 15.8 µM] (inactive) in test [10]. The activity change, negative = cytotoxicity in test [11] was -3.47% [at 15.8 µM] (inactive). The activity change, negative = cytotoxic in [13] is 1.05% [at 15.8 µM] (inactive).
Consider `Nc1c(N=Nc2ccc(-c3ccc(N=Nc4cc(S(=O)(=O)O)c5ccccc5c4N)cc3)cc2)cc(S(=O)(=O)O)c2ccccc12`, for which the Potency was 39.9 µM (active) in test [1]; 27.3 µM (active) in [2]; 24.3 µM (active) in test [3]; 27.3 µM (active) in test [4]; 21.7 µM (active) in test [6]; 21.7 µM (active) in test [17]. Moreover, the values for the Potency in [19], in [11] and in test [13] were 24.3 µM (active), 48.9 µM (active) and 48.9 µM (active), respectively. The Potency result in [5], in test [18] and in test [12] was “inactive” in each case. Moreover, the activity change, positive = activation in test [20] (at 92.4 µM (top of the series)) was -40.2% (inactive).
